Source: PubChem BioAssay (NCI)
This is part of a sample that, as a whole, favours compounds with a hit. Of some 83,000 tested, about 20% had one in any assay.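 A percent growth of 40 corresponds to 60% growth inhibition; 0 means no net growth; -100 means all cells died. Active threshold: below 10.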 A number with no mark means an inactive call. The source made the active and inactive calls.

The compounds below were run on SK-OV-3 ovarian (assay: NCI-60 one-dose screen, 48 h (100 = growth as untreated, 0 = no growth, -100 = all killed)). Conditions: 10 µM unless noted.

| Structure (SMILES) | growth |
| --- | --- |
| Fc1ccc2nc(-c3ccc(-c4noc(-c5ccc(Cl)cc5)n4)cc3)[nH]c2c1 | 113% |
| CCNS(=O)(=O)c1ccc(C)cc1 | 112% |
| OC(c1cc(-c2ccc(C(F)(F)F)cc2)nc(-c2ccc(C(F)(F)F)cc2)c1)C1CCCCN1 (stereo not given) | -74.3% (active) |
| CC1(C)C(N(O)C(=O)Nc2ccc(Cl)cc2)N(c2ccc(Cl)cc2)C(=O)N1CC(=O)N/N=C/C=C/c1ccc([N+](=O)[O-])o1 (stereo not given) | 57.8% |
| Cc1cc(N=Nc2ccc(-c3ccc(N=Nc4ccc(O)c(C(=O)O)c4)cc3)cc2)c(N)c(N=Nc2ccc(C(=O)O)cc2)c1N | 103% |
| NC(N)=N/N=C\c1cccc(OCc2ccccc2)c1 | 81.6% |
| CNC(=O)c1ccccc1Sc1ccc2c(/C=C/c3ccccn3)n[nH]c2c1 | 44.5% |
| CC(=O)c1c(C)nc(-c2cc(C)cc(Cl)c2)nc1-c1cccc(Oc2ccccc2)c1 | 84% |
| CCN(CC)Cc1cc(Nc2nc(NC3CCC(N(C)C)CC3)c3ccccc3n2)ccc1OC (stereo not given) | 107% |
| Cc1nc2c(-c3cnc(N)nc3)nc(N3CCOCC3)nc2n1C(C)C | -39.7% (active) |
| C[C@@H]1C[C@H](N)C[C@H](c2ccncc2NC(=O)c2ccc(F)c(-c3c(F)cccc3F)n2)C1 | 62% |
| Nc1nonc1-c1nc2ccccc2n1Cc1ccc(F)cc1 | 54.4% |
| C=CC[C@]1(O)CC[C@H]2[C@@H]3CCc4cc(O)ccc4[C@H]3CC[C@@]21C | 107% |
| [Ag].[Ag].[NH-]S(=O)(=O)c1ccc(N=Nc2cc(N=Nc3ccc(S([NH-])(=O)=O)cc3)c3c(NC(=O)C(Cl)Cl)cccc3c2OC(=O)C(Cl)Cl)cc1.[c-]1nccs1.[c-]1nccs1 | 114% |
| CCCCCCCCCCCCCCC(C(=O)OCC)C(=O)OCC | 112% |
| CN(C)c1ccc(C(c2ccccc2)c2ccc(N(C)C)cc2)cc1 | 106% |
| Cc1n(Cc2ccc3ccccc3n2)cc[n+]1Cc1ccc2ccccc2c1 | -2.36% (active) |
| FC(F)(F)c1ccc(/C=N/Nc2nnc3n2N=C(c2ccc(Cl)cc2)CS3)cc1 | 40.8% |
| CS(=O)(=O)Nc1cc(-c2cc3ncc(C#N)c(Nc4ccc(Oc5ccccc5)c(Cl)c4)c3s2)cnc1Cl | 43.4% |
| Cc1cc(C)c2c(n1)sc1c(Nc3ccc(O)cc3)ncnc12 | 30.5% |
| c1ccc(C2=Nc3ccccc3SC2)cc1 | 110% |
| COc1cc2c(cc1OCCCOc1cc3c(cc1OC)C(=O)N1CCC[C@H]1C=N3)C=CC(C)(C)O2 | 112% |
| O=[N+]([O-])c1cccc(N=C(Nc2cccc([N+](=O)[O-])c2)c2ccccc2)c1 | 107% |
| C=CCn1c(C)nc2cc(Nc3nc(N4CCOCC4)nc4nc[nH]c34)ccc21 | 82.6% |
| C=C1NC(=O)C(C(C)CC)NC(=O)C2CSCC(NC(=O)CCC(=O)O)C(=O)NC(Cc3ccccc3)C(=O)NC(C)C(=O)NC(CC(C)CC)C(=O)NC(C(=O)NC(Cc3ccccc3)C(=O)N3CCCC3C(=O)N2)C(C)OC(=O)C(CO)NC(=O)C(C(O)COC)N(C)C(=O)C(C(C)C)NC(=O)C(CC(C)CC)NC1=O (stereo not given) | 39% [6 µM] |
| COc1ccc(-c2nc(-c3cc(OC)cc(OC)c3)[nH]c2-c2ccc(OC)cc2)cc1 | 85.6% |
| N#Cc1nc(-c2cccc(Br)c2)cc(-c2ccc(Nc3nc(N4CCCCC4)nc(N4CCCCC4)n3)cc2)c1N | 87.4% |
| NC(N)=N/N=C\c1ccc(OCc2ccccc2)cc1 | 77.1% |
| CCN(CC)CCC(CNc1ccnc2cc(Cl)ccc12)c1ccc(O)cc1 (stereo not given) | 104% |
| COS(=O)(=O)CCN(CCOS(C)(=O)=O)S(C)(=O)=O | 104% |
